Tgondii IFNg – T. gondii growth inhibition with IFN-gamma, primary screen, cell-based; Toxoplasma gondii growth in IFN-gamma-treated host cells; hits give low values; hit rate 3.8% among 69,000; activity change, negative = inhibition, % (concentration not given with the values); in the data active means activity change below about -70%, passing the limit was not always enough;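 further: host cells are HeLa cells infected with Toxoplasma gondii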
* hit, by the source's call; i = inactive; ! = not active in a repeat. The sample as a whole holds a higher share of hits than the screen did.

SMILES	Tgondii IFNg
CCOC1C2CCC1N(C(=O)COc1ccccc1)CCO2 (stereo not given)	-3.5
COc1ccc(-n2c(=O)c(C(=O)NC(C)c3ccc(F)cc3)c(O)c3cccnc32)cc1 (stereo not given)	122.2
Cc1cc(C(F)(F)F)n2nc(C3CCCN(C(=O)c4cc5c(s4)CCCC5)C3)cc2n1 (stereo not given)	-103.6*
O=C(Cn1ncc2c(N3CCCCCC3)ncnc21)NCc1ccccc1Cl	36.9
C/C=C/c1ccc(C2[C@@H]3CN(C(=O)NC4CCCCC4)C[C@H]2N3)cc1 (stereo not given in full)	-22.1
Cc1occc1C(=O)N1CCn2cc(CNC(=O)c3cnn(C)c3)nc2C1	73.1
CCOc1ccc(N(C2=NCCCS2)S(=O)(=O)c2c(C)cc(C)cc2C)cc1	-41.9
Cc1ccc(CN2CCN(C3CCN(C(=O)c4ccc(Cl)cc4)CC3)C2=O)cc1	-18.6
COc1cccc(CNC(=O)c2c(O)c3ccccc3n(-c3ccccc3)c2=O)c1	-5.0
O=C(Nc1csc(-c2ccc(Cl)cc2)c1)c1cccnc1Oc1ccc(Cl)cc1	70.2
COc1ccc(-c2ccnc(SCC(=O)Nc3ccccc3)n2)cc1	-23.0
CSc1cccc(NC(=S)N2CCCCC2CCN2CCOCC2)c1 (stereo not given)	14.7
CC1CCN(Cc2cccc(NC(=O)CCn3cnc4c(cnn4C)c3=O)c2)CC1	-6.5
CN(C)C(=O)COCC1CN(Cc2cnn(C)c2)Cc2ccnn2C1 (stereo not given)	2.7
CSc1cccc(NC(=O)N2CCCCC2CCN2CCCC2=O)c1 (stereo not given)	3.7
CCOc1ccccc1-c1nc(Cn2nnc(C(=O)Nc3cc(OC)ccc3OC)c2C)c(C)o1	195.6
COc1ccc(C2CC(=O)c3cnn(-c4nc5ccccc5s4)c3C2)cc1 (stereo not given)	62.1
CNCCC(Oc1ccc(C(F)(F)F)cc1)c1ccccc1 (stereo not given)	-86.5*!
CC(=O)Oc1cc2c(c(C)c1OC(C)=O)CC=C1[C@@]2(C)CC[C@@]2(C)C3C[C@](C)(C(=O)O)CC[C@]3(C)CC[C@]12C (stereo not given in full)	-80.5*
Cc1cc(C)n(Cc2nc(-c3ccc(NC(=O)Cc4ccccc4C)cc3)oc2C)n1	41.2
Cn1ccnc1-c1nccn1CCCn1ccnc1	6.7
O=S(=O)(Nc1ccccc1N1CCOCC1)c1cccc2nonc12	-44.5
COc1cc(-c2coc3cc(OC)c(OC)c(OC)c3c2=O)cc(OC)c1OC	2.3
NCC1Cc2c(ccc3cc(-c4ccncc4)ccc23)O1 (stereo not given)	-85.6*
Cc1ccc(S(=O)(=O)N(C)c2cncc(C(=O)Nc3ccccc3Cl)c2)cc1	10.4
SMILES	Tgondii IFNg
Cc1ccc2nc(CN3CCC4(CCCO4)CCC3=O)cn2c1 (stereo not given)	4.6
CC1CCCN(C(=O)c2nc(-c3ccc(Cl)cc3)n3c2CCCCC3)C1 (stereo not given)	-96.6*
COc1cc(Nc2ncc(F)c(Nc3ccc4c(n3)N(COP(=O)(O)O)C(=O)C(C)(C)O4)n2)cc(OC)c1OC	-74.4*
C=CCOC1C2CCC1N(C(=O)CS(C)(=O)=O)CCO2 (stereo not given)	130.4
COc1ccccc1NC(=O)c1c(O)c2cccnc2n(-c2cccc(F)c2)c1=O	201.5
c1cc(CN2CC[C@H]3[C@@H](CO[C@@H]3Cc3nnc(C4CC4)o3)C2)co1	-2.4
COc1ccc(S(=O)(=O)Nc2ccncc2)cc1N(C)S(C)(=O)=O	45.2
NC1=NN=C(c2ccc3c(c2)OCCO3)CS1	-81.4*
Cc1cc(=O)n(CC(=O)NC(C)c2ccccn2)c2ccccc12 (stereo not given)	-5.8
COc1ccccc1OCc1cc(C(=O)N2CCC(NC(C)=O)C2)n[nH]1 (stereo not given)	-2.8
Cc1ccc(C(=O)N2CCOCC2c2csc(-c3ccccc3)n2)o1 (stereo not given)	-49.7
COc1ccc2c(c1)c(=O)oc1cc3occ(C(C)(C)C)c3cc12	-31.8
COc1cc(-c2ccc(=O)[nH]n2)ccc1OC(F)F	-87.5*
COc1cccc2c1OCC(C(=O)NCCSc1nnnn1C)C2 (stereo not given)	2.2
Cc1ccc(S(=O)(=O)N2CCC3(CC2)NCCN=C3NC2CCCCCC2)cc1C	15.6
CNC(=O)c1nn(C)c2c1C(C)(C)Cc1cnc(Nc3ccc(N4CCN(C)CC4)cc3)nc1-2	-58.1
Cc1nnsc1-c1nc(-c2ccc(Cl)s2)cs1	-84.9*
CC(C)(C)CC(C)(C)c1ccc(OCCOCC[N+](C)(C)Cc2ccccc2)cc1	-78.0*!
Cc1ccc(F)cc1NC(=O)Cn1ncc2c(N3CCN(c4ccccn4)CC3)ncnc21	-54.6
Cc1cc(=O)[nH]c(SC(C)C(=O)O)n1 (stereo not given)	5.2
COc1ccc(-c2noc(CC(=O)NCc3ccccc3)c2-c2ccc(OC)cc2)cc1	-62.1
CCCCNS(=O)(=O)c1cc2c3c(c1)CCC(=O)N3CCC2	45.9
COc1ccc(C#Cc2cccc(-c3nc(C(=O)N4CCN(Cc5ccccc5)CC4)cc4c3[C@@H](CCO)N(S(=O)C(C)(C)C)C4)c2)cc1OC (stereo not given in full)	-48.2
O=C1CSC(=O)N1CCS(=O)(=O)c1ccc(Cl)cc1	-1.5
CNC(=O)[C@H]1C[C@@H]2CN(Cc3nccs3)C[C@@H]2N1C(C)=O	0.5
SMILES	Tgondii IFNg
Cc1ccc(N2CCC(N3CCn4cncc4C3)CC2)cc1Cl	-21.7
CCOc1ccc(CNC(=O)c2nc(Nc3ccccc3)c3ccccc3n2)cc1	-51.6
COc1ccc(CC(=O)Nc2ccc(-c3nc(-c4ccc(C)cc4)co3)cc2)cc1	29.8
Cc1ccc(S(=O)(=O)CCC(=O)Nc2ccc3c(c2)N(C)C(=O)CO3)cc1C	6.5
COC(=O)C1=C(C)NC(C)=C(C(=O)OC/C=C/c2ccccc2)C1c1cccc([N+](=O)[O-])c1 (stereo not given)	-2.3
CN(C)c1ncnc2c1CCN(CC1CCOC1)CC2 (stereo not given)	2.3
COc1ccc(-c2nc(CSc3nc4c(=O)[nH]cnc4n3C)c(C)o2)cc1	-0.6
Cc1c(Cl)cccc1S(=O)(=O)N1CCc2nc(-c3ccccc3)sc2C1	-82.8*
Cc1ccc(C2(O)CCN(C(=O)c3cc4sccc4[nH]3)CC2)nc1	-0.6
O=C(CC1CCCCC1)NCCc1csc(-c2ccccc2)n1	i
Cc1nc(-c2ccc(F)cc2)sc1-c1ccc(SCc2cccnc2)nn1	-2.2
CC1COC2(CCN(C(=O)c3nn(C)c4ccccc34)C2)C1 (stereo not given)	-30.5
COc1cc2c(cc1OC)C(Nc1ccc(Br)cc1)=NC1(CCCC1)C2	-85.1*
CC(C)Oc1ccc(C(=O)N[C@H](CNC(=O)CN(C)C)Cc2ccc(-c3cn4cccc([C@H](C)O)c4n3)cc2)cc1Cl	-79.6*
Cc1ccc(-c2csnn2)cc1NC(=O)c1cc(-n2cccn2)ccc1Cl	12.8
O=C(Nc1ccc2c(c1)OCO2)c1c(O)c2ccccc2[nH]c1=O	108.1
Cn1cccc1C(=O)c1cccc(Br)c1	0.0
c1ccc(Oc2cccc3cccnc23)nc1	70.0
O=S(=O)(c1cccc2nonc12)N1CCCC1c1ccc(F)cc1 (stereo not given)	8.4
CCC1CN(C(=O)c2cc(COc3ccccc3F)[nH]n2)CCN1C(C)C (stereo not given)	-45.4
CS(=O)(=O)CC(=O)N1C[C@H]2CCC[C@]2(COc2cccnc2)C1	-4.7
CSc1sc(-c2nc(C)cs2)c(C)c1-c1ccn[nH]1	-85.6*
c1ccc(C2CCCN2Cc2cnc(-c3cccs3)nc2)nc1 (stereo not given)	-54.2
C[C@@H]1CN([C@H](C)CO)C(=O)Cc2cc(NC(=O)C3CCCCC3)ccc2O[C@H]1CN(C)Cc1ccc(Cl)c(Cl)c1	-71.7*
CN(C)C1CCN(C(=O)c2cc(-c3ccnn3C3CCCC3)n3ccccc23)CC1	-38.7
Cc1oncc1C(=O)NCc1cc(=O)n2c(n1)CN(C(C)C)CCC2	-24.6

Screens: PubChem BioAssay, Broad Institute
